Hit rate of the full screen: of about 310,000 compounds, about 3,900 (1.3%) were called active.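 How the source made its calls: active means calcium-response B-score plate-corrected more than 3 library SD below zero, starting fluorescence within 5 deviations, no agonist response on first addition; inactive means the rest.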 The entries come from a sample that favours actives as a whole.

For the experiment, the target named is Mas-related G-protein coupled receptor member X1 (Homo sapiens) (UniProt Q96LB2). In words: blockade of BAM8-22-evoked MrgX1 calcium response – HEK293 cells, Fluo-4 calcium flux, primary screen (AID 588676).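 On B-score: peak minus trough fluorescence over baseline after final BAM8-22 challenge near maximal dose.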 To be noted: Fluo-4, BAM8-22 antagonism, at 10 µM; hits give low values.
Sequence of Mas-related G-protein coupled receptor member X1 (Homo sapiens) (Q96LB2 whole entry, looked up): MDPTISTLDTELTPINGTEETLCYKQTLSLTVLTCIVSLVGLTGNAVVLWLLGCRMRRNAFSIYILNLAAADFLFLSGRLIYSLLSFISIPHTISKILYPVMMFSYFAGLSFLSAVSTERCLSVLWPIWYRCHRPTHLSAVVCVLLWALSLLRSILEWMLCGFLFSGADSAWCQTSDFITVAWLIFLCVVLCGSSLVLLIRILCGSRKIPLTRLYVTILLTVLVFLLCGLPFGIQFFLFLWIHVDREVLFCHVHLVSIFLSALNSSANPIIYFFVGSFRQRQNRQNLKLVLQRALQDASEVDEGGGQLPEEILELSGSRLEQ
For `O=C(COC(=O)C1CCN(S(=O)(=O)c2ccc3c(c2)OCCO3)CC1)Nc1ccccc1OC(F)F`, the B-score is -5.02 (active).

`COc1ccc(C(C#N)Nc2ccccc2C)cc1` (stereo unspecified): the B-score result is “inactive”. Then `COc1cc(CC(=O)N2CCC(n3nccc3NC(=O)C3CC3)CC2)cc(OC)c1OC`, with “inactive”; and `O=C(NCC(c1cccs1)N1CCOCC1)c1cc(Cl)ccc1[N+](=O)[O-]` (stereo unspecified), with “inactive”.

In the case of `CCc1ccc2[nH]c(=O)c(Cc3ccccc3)c(O)c2c1`, the B-score result is “inactive”. Then `CN(C)c1ccc(-n2cccc2/C=C2/SC(=Nc3ccc(F)cc3)NC2=O)cc1`, with -5.31 (active); and `CC(C)CNC(=O)COC(=O)/C=C/c1ccco1`, with “inactive”; and `O=C1c2ccccc2C(Nc2ccc3c(c2)OCCO3)N1Cc1ccco1` (stereo unspecified), with “inactive”.

`CCn1ccnc1CN(C)C(=O)c1cc(COc2ccc(Cl)cc2OC)on1`: the B-score result is “inactive”.

In the case of `Cc1cc([N+](=O)[O-])ccc1NCc1cccc([N+](=O)[O-])c1`, the B-score result was “inactive”. Then `Oc1ccccc1C=NC1CCCCC1N=Cc1ccccc1O` (stereo unspecified), with “inactive”; and `C=CCNC(=O)c1cc(-c2ccccc2O)on1`, with -5.5 (active). Then `CN(C)c1cccc(C(=O)N2CCC(n3nccc3NC(=O)C3CCOC3)CC2)c1` (stereo unspecified), with “inactive”; and `O=C(CSc1nnc(-c2c[nH]c3ccccc23)n1-c1ccc(F)cc1)NCc1ccco1`, with “inactive”; and `O=C(CCN1C(=O)C2C3C=CC(C3)C2C1=O)Oc1ccc2ccccc2c1` (stereo unspecified), with “inactive”.

In the case of `COc1ccc(C(=O)NCc2nnc(SCCOc3ccccc3)n2C)cc1`, the B-score was -8.04 (active). As for `CC(=O)N1CCC(C(=O)OCc2ccc(Cl)cc2)(c2ccccc2)CC1`, the B-score result is “inactive”. As for `COc1cccc2cc(/C(C)=N/NC(=O)c3ccco3)oc12`, the entry is “inactive”; as for `COc1ccc(-c2cc(C(=O)N(C)Cc3ccc(OC)c(OC)c3OC)c3ccccc3n2)cc1OC`, “inactive”.

For the compound `COc1ccccc1C(=O)Nc1nc2nc(-c3ccccc3)cc(=O)n2[nH]1`, the B-score result was “inactive”. Then `CC1=NN(c2cccc(Cl)c2)C(=O)C12CC(C)=C(C)CS2` (stereo unspecified), with “inactive”; and `O=C(CSc1nnc(Cc2ccccc2)n1-c1ccccc1)N1CCOCC1`, with “inactive”. As for `CC(C)NC(=S)Nc1cccc2cnccc12`, the figure is -4.98 (active). For the compound `O=[N+]([O-])c1ccc2c(c1)Nc1nc3ccccc3nc1N2`, the B-score was -4.67 (active).

Turning to `Cc1cccc(N2CCN(C(=O)C3CCN(S(=O)(=O)c4cnc[nH]4)CC3)CC2)c1C`, the B-score result is “inactive”. As for `CCOc1cc(/C=N/NC(=O)c2cc(-c3ccccc3)nc3ccccc23)ccc1O`, the entry is “inactive”. Take `CCOC(=O)c1sc(NC(=O)COc2ncnc3ccccc23)c(C(=O)OCC)c1C`: the B-score entry is “inactive”. As for `COCC1CCN(C(=O)CCc2nnc(C3(c4ccc(Cl)cc4)CCC3)o2)C1` (stereo unspecified), the B-score result is “inactive”. Then `COc1ccc(-c2nn(C)c(=O)c3ccccc23)cc1NC(=O)COc1ccccc1`, with -8.18 (active). As for `FC(F)(F)c1cccc(-c2cc3ccccc3nc2N2CCCC2)c1`, the entry is “inactive”. Then `Cc1c(CC(=O)NCC(=O)NCC(=O)O)c(=O)oc2cc3oc4c(c3cc12)CCCC4`, with “inactive”; and `Nc1nc(NCc2ccccc2)n(-c2ccccc2)n1`, with “inactive”; and `CCOC(=O)C1=C(O)/C(=C/c2ccc(OCC(=O)Nc3ccc(C)cc3)cc2)N=C1C`, with “inactive”.

For the compound `COc1ccccc1CNC(=O)C1CCN(S(=O)(=O)c2ccc3c(c2)OCCO3)CC1`, the B-score entry is “inactive”. Then `Cc1nn(-c2ccccc2)c(C)c1NC(=O)COc1ccc(Cl)cc1Cl`, with -5.44 (active).

`O=C(Nc1cc(C(F)(F)F)ccc1Cl)c1cc2nc3c(c(C(F)(F)F)n2n1)CCCC3`: the B-score result is “inactive”. Take `C=CCOc1cccc(C2C(C(=O)c3ccc(C)o3)=C(O)C(=O)N2c2nnc(C)s2)c1` (stereo unspecified): the B-score is -4.61 (active). Consider `FC(F)(F)c1cc(-c2ccco2)nc(NCc2ccc(Cl)cc2)n1`, for which the B-score entry is “inactive”. Then `NC(=O)c1cc(S(=O)(=O)N2CCCC2)ccc1OCc1ccc(F)cc1`, with “inactive”; and `c1ccc(-c2[nH]ncc2-c2nc3ccccc3[nH]2)cc1`, with -5.86 (active). As for `Cc1c(Br)c([N+](=O)[O-])nn1CC(=O)Nc1sc2c(c1C(=O)OC(C)C)CCC(C)C2` (stereo unspecified), the entry is “inactive”; as for `COC(=O)c1cccnc1NC(=S)NC(C)C`, “inactive”.

Turning to `C(=N\n1cnnc1)/c1cccnc1`, the B-score is -4.63 (active).

As to `COCCNC(=O)c1ccccc1NS(=O)(=O)c1ccc(C)c([N+](=O)[O-])c1`, the B-score was -4.52 (active). Then `O=C(CSc1nnnn1-c1ccc(O)cc1)N1N=C(c2ccc3ccccc3c2)CC1c1ccccc1` (stereo unspecified), with “inactive”; and `CC1(C)CC(=O)C(N=Nc2c(F)cccc2F)=C(O)C1`, with “inactive”; and `Cc1ccccc1NC(=O)C(C)c1ccc(-c2ccccc2)c(F)c1` (stereo unspecified), with “inactive”.

For `O=C(CSc1nc2nccnc2c(=O)n1Cc1cccs1)Nc1ccccc1F`, the B-score result is “inactive”. Then `CCc1cc2c(NC3CCCC3)ncnc2s1`, with “inactive”; and `CCOc1cc(/C=C2/N=C(c3ccc(C(C)(C)C)cc3)OC2=O)cc(Cl)c1OS(C)(=O)=O`, with “inactive”. In the case of `O=C(O)CCCN1C(=O)c2ccccc2Sc2ncccc21`, the B-score result is “inactive”. As for `CCCCc1nc2ccccc2c(=O)n1NC(=O)c1c(O)c2cccc3c2n(c1=O)CC3`, the entry is “inactive”.

As for `CCc1nnc(NC(=O)CCC(=O)N2CCN(c3cc(C)ccc3C)CC2)s1`, the B-score entry is “inactive”. As for `COc1ccc(C(=O)NCc2nnc(SCC(=O)NC3=NCCS3)n2C)cc1`, the entry is “inactive”; as for `CC1(C)Cc2cccc(OCC(=O)NCc3ccccc3)c2O1`, “inactive”.

As for `C=CCn1c(=NC(=O)c2cccs2)sc2cc(NC(C)=O)ccc21`, the B-score result is “inactive”.

`COc1ccc(N2CCN(CCCNC(=O)C3CCN(S(=O)(=O)N4CCOCC4)CC3)CC2)cc1`: the B-score entry is “inactive”.

With `CCOc1ccc(S(=O)(=O)NCCC(=O)N2CCCCCCC2)cc1`, the B-score entry was “inactive”. Then `CC(C)CCC(C)NC(=O)c1ccc2nccnc2c1` (stereo unspecified), with “inactive”; and `Cc1ccc(C(=O)COC(=O)CCN2C(=O)C3C4CC(C(Br)C4Br)C3C2=O)cc1` (stereo unspecified), with -9.31 (active); and `CNC(=S)N/N=C/c1ccc(OCc2ccccc2)c(Br)c1`, with “inactive”.

As for `COc1cc(N)c(Cl)cc1C(=O)OCC(=O)c1ccc2c(c1)NC(=O)CO2`, the B-score result was “inactive”.

In the case of `NC(=O)C1(C(N)=O)OC1c1ccc(Cl)cc1Cl` (stereo unspecified), the B-score result is “inactive”. Take `O=C(NNC(=O)c1csc(-c2cccnc2)n1)Nc1ccc(Cl)cc1`: the B-score result is “inactive”. On to `COc1cccc(-n2c(Cc3cc(=O)[nH]c(=O)[nH]3)nnc2SCC(=O)Nc2ccccc2)c1`, for which the B-score entry was “inactive”. For the compound `CN(C)CCn1c(=S)[nH]c2ccc(Cl)cc2c1=O`, the B-score is -7.49 (active).

For the origin of these results see PubChem BioAssay AID588676 (Johns Hopkins Ion Channel Center, 2011).
